Compound activity: PubChem, National Center for Advancing Translational Sciences (NCATS)
A549 viability: Nrf2 qHTS screen for inhibitors: counterscreen for cytotoxicity; A549 ARE-Fluc cells, CellTiter-Fluor viability, 18-24 h; Potency, µM (doses to about 46 µM), for the others: top-dose activity change, negative = cytotoxicity, usual class: inhibitors; 0.16% of 390,000 active; AID 504648, 2011; note: % is set by controls: 0 for no effect and ±100 for the full control effect
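Cytotoxicity counterscreen: CellTiter-Fluor fluorescence was measured in A549 ARE_Fluc cells after 18-24 h of compound exposure in a concentration series. The subsequent BugLite luminescent read reports ARE-luciferase activity.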
Nrf2 inh: Nrf2 qHTS screen for inhibitors. A549 ARE-Fluc reporter, luciferase luminescence, 18-24 h. Potency, µM (doses to about 46 µM), for the others: at the top dose activity change, negative = inhibition, hits mostly inhibitors. 2.1% of 360,000 active. AID 504444, 2011; note: % is set by controls: 0 for no effect and ±100 for the full control effect; nearly all actives have a fitted effect of over 60% in size
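Nrf2 function is reported as luminescence of an ARE-controlled luciferase in A549 cells. Compounds were tested at several concentrations, and a CellTiter-Fluor read on the same wells flagged cytotoxicity.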
HepG2 tox: qHTS for Inhibitors of TGF-b: Cytotox Counterscreen; HepG2 CAGA-GFP viability, ATP luminescence, 18 h; Potency, µM (titrated, usually from 46.1 µM), without a hit: at the highest dose activity change, negative = cytotoxicity, actives largely listed as cytotoxic; 0.76% of 410,000 active; AID 588856, 2011
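HepG2 CAGA-GFP cells (1000/well, DMEM with 1% FBS) received compound, then TGF-beta at 500 pg/mL final, and were incubated 18 hours at 37 degrees C. Viability was read by CellTiter-Glo luminescence. Media-only wells were set as complete cell-killing and DMSO as no toxicity.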
TGFb SMAD3 inh: qHTS for Inhibitors of TGF-b; HepG2 CAGA-GFP TGF-b/SMAD3 reporter, GFP fluorescence, 18 h; TGF-beta stimulated, 500 pg/mL final; Potency, µM (highest dose often 46.1 µM), inactives show top-dose activity, negative = inhibition, actives largely listed as inhibitors; 1.2% of 410,000 active; note: % is set by controls: 0 for no effect and ±100 for the full control effect; nearly all actives have a fitted effect of over 65% in size
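HEPG2 CAGA-GFP, 1000 cells/well; 2 h settle, 37 C; cpd via pin tool; TGF-b 500 pg/mL final; 18 h, 37 C; GFP imaging ex488/em500-530; %Activity normalised to -TGF-b and +DMSO controls; CRC fit, curve class.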
ATXN2 expr inh: Primary qHTS for Inhibitors of ATXN expression | Potency, µM (highest dose often 57 µM), without a hit: top-dose activity change, negative = inhibition, most hits filed as inhibitors | HEK-293 ATXN2-luciferase reporter, luminescence, 24 h | 0.72% of 360,000 active; note: % is set by controls: 0 for no effect and ±100 for the full control effect; nearly all actives have a fitted effect of over 55% in size
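ATXN2-luciferase reporter cells (luciferase flanked by upstream and downstream ATXN2 gene portions) were treated 24 h at 37 °C with compounds at up to 57 uM. SteadyGlo luminescence gave expression; GF-AFC fluorescence gave viability.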
ATXN viability: Viability Counterscreen for Primary qHTS for Inhibitors of ATXN expression; S2 cells (HEK-293 line with an ATXN2-luciferase reporter) viability, CellTiter-Fluor protease fluorescence, 24 h; Potency, µM (doses to about 56.7 µM), most hits filed as cytotoxic; 0.49% of 400,000 active; AID 651635, 2014; note: nearly all actives have a fitted effect of over 40% in size
The depositor's hits bear a star; i = inactive; ? = inconclusive; / = no result given. Only some compounds are listed: those with a hit (about 3.8% of all), similar ones and a draw of the others. Calls come from the whole dose curve; as a rule, active = well fitted curve in the direction sought with a large enough effect; inconclusive = small, poorly fitted or top-dose-only effect, or another doubt; inactive = no such curve, though single readings can be large; an effect the other way counts as inactive or inconclusive. Potency is the fitted concentration of half-maximal effect.

SMILES	A549 viability	Nrf2 inh	HepG2 tox	TGFb SMAD3 inh	ATXN2 expr inh	ATXN viability
Cc1cccc(NC(=O)c2ccc(S(=O)(=O)NCc3cccnc3)cc2)c1	-18.3%	11.6µM*	3.6%	?	-9.5%	i
COC(=O)c1c(C)[nH]c(C(=O)OC(C)C(=O)NC2CCCCC2C)c1C (stereo not drawn)	/	/	-0.7%	1.0%	/	i
O=C(Nc1cccc(S(=O)(=O)N2CCCC2)c1)c1ccc2c(=O)n3c(nc2c1)CCCCC3	-16.8%	11.6µM*	-29.6%	?	?	i
O=P(CCCCCCCCCP(=O)(c1ccccc1)c1ccccc1)(c1ccccc1)c1ccccc1	?	?	-98.5%	?	25.1µM*	22.4µM*
Cc1noc(C)c1S(=O)(=O)N1CCN(c2ccc(Cl)cc2)CC1	11.8%	-6.0%	5.01µM*	-8.0%	-8.6%	i
CC(=O)N1CCN(CC(=O)Nc2ccc([N+](=O)[O-])cc2Br)CC1	1.3%	?	-29.1%	-24.2%	0.6%	i
Cc1ccc(Nc2cc(C)c(C#N)c3nc4ccccc4n23)cc1Cl	-1.1%	3.8%	-7.1%	-0.2%	7.0%	i
Cc1ccc2c(c1)nc(SCC(O)c1ccc(Br)cc1)n2C (stereo not drawn)	6.8%	4.8%	-24.5%	0.0%	/	/
CCOC(=O)c1ccc(NS(=O)(=O)c2ccc3c(c2)CCN3C(=O)CC)cc1	1.2%	25.9µM*	-17.5%	-29.3%	-16.5%	?
NC(=O)C1CCCN(C(=O)CN2C(=O)NC(c3ccccc3)(c3ccccc3)C2=O)C1 (stereo not drawn)	-4.2%	2.5%	5.5%	13.4%	2.6%	i
Cc1ccc(C(=O)Oc2ccc(Cl)c3cccnc23)cc1[N+](=O)[O-]	16.1%	4.8%	-44.0%	11.2µM*	-30.1%	i
CCN(CC)CCN(C(=O)c1ccco1)c1nc2c(C)c(C)ccc2s1	3.1%	11.7%	-37.7%	?	-22.7%	i
CCCCCCCCC[n+]1cccc2c3ccccc3ccc21	?	9.2µM*	15.8µM*	1.78µM*	2.24µM*	i
CCOC(=O)c1cc(C)n(CC2CCC(C(=O)Nc3cccc(Cl)c3)CC2)c1C (stereo not drawn)	-24.1%	/	-43.7%	?	/	/
COc1ccc(NS(=O)(=O)c2ccc3[nH]c4c(c3c2)CCCC4)c(OC)c1	-11.4%	?	-18.2%	?	?	?
Cc1ccc(NC(=O)c2ccc3c(c2)NC(=O)c2ccccc2S3)cc1	?	16.4µM*	-35.9%	-1.2%	-38.9%	?
O=C(CN1C(=O)COc2ccc(S(=O)(=O)N3CCOCC3)cc21)NCc1ccc(Cl)cc1	9.0%	?	-3.4%	?	/	/
O=C(NC1CC1)C1CCN(C2CCN(C(=O)c3c(F)cccc3Cl)CC2)CC1	4.3%	-2.2%	5.9%	16.6%	-13.2%	i
Cc1c(CCC(=O)O)c(=O)oc2cc(OCc3ccccc3Br)ccc12	-5.8%	20.6µM*	6.9%	2.6%	/	i
CC(C)NC(=O)C1CCN(C(=O)c2cc3sccc3n2Cc2ccc(F)cc2)CC1	?	14.6µM*	-22.8%	-24.6%	?	i
Cn1/c(=N/NC(=O)c2ccccc2Br)sc2ccccc21	-7.7%	?	-4.2%	7.9%	23.6%	i
Cc1c2oc3c(C)ccc(C(=O)NC4C(=O)NC(C(C)C)C(=O)N5CCCC5C(=O)N(C)CC(=O)N(C)C(C(C)C)C(=O)OC4C)c3nc-2c(C(=O)NC2C(=O)NC(C(C)C)C(=O)N3CCCC3C(=O)N(C)CC(=O)N(C)C(C(C)C)C(=O)OC2C)c(N)c1=O (stereo not drawn)	/	/	/	/	0.0004µM*	/
CCOc1cc(CNC(=O)Cn2c(-c3cccs3)cc3cc(F)ccc32)ccc1OC	-13.0%	?	-0.9%	?	-15.5%	?
Nc1c(C(=O)Nc2ccc(S(=O)(=O)N3CCCC3)cc2)sc2nc3ccc(OC(F)(F)F)cc3cc12	?	?	1.78µM*	-12.2%	?	/
CCNC(=O)NC(=O)COC(=O)C1CSC2(C)CCC(=O)N12 (stereo not drawn)	-2.6%	0.0%	-1.3%	-7.6%	1.2%	i
SMILES	A549 viability	Nrf2 inh	HepG2 tox	TGFb SMAD3 inh	ATXN2 expr inh	ATXN viability
C=COC(=O)NC1CCc2cc(OC)c(OC)c(OC)c2-c2ccc(SC)c(=O)cc21 (stereo not drawn)	-4.6%	2.7%	-33.4%	?	-3.0%	?
CCOc1ccccc1CNC(=O)c1ccc2c(c1)sc1nc(-c3cccc(OC)c3)cn12	-2.4%	-0.5%	-15.3%	-1.4%	/	/
Cc1cc(C)nc(NN=C(c2ccccc2)c2ccccc2)n1	-9.2%	?	-63.9%	11.2µM*	/	i
O=C(Nc1nc(-c2ccccn2)cs1)c1ccc(-c2ccccc2F)o1	?	?	-88.9%	14.1µM*	?	?
CN(C)C(=O)c1cccc(-c2cccc(-c3nc(C(=O)NCc4ccccc4)cc4c3[C@@H](CCO)N(S(=O)C(C)(C)C)C4)c2)c1 (stereo partly drawn)	/	/	-2.6%	6.1%	-29.2%	/
CCCC(=O)Nc1ccc(C(=O)COC(=O)c2cc(C)oc2C)cc1	4.5%	4.2%	1.1%	6.4%	/	?
COc1ccc(N2CCN(S(=O)(=O)CCNC(=O)c3ccc(C(F)(F)F)cc3)CC2)cc1	12.0%	/	1.4%	29.6%	/	/
Cc1ccc(C(=O)n2nc(-c3ccco3)nc2NCc2cccs2)cc1	-4.8%	8.2µM*	6.8%	26.4%	8.5%	i
CCOC(=O)c1ccc(N2C(=O)c3n[nH]c(-c4ccco4)c3C2c2cccc(O)c2)cc1 (stereo not drawn)	0.6%	-10.5%	22.4µM*	12.6µM*	?	?
O=C(Cn1nc(C(F)(F)F)c2c1CCC2)Nc1ccc(Cl)cc1	4.1%	?	-47.2%	?	?	?
COc1ccc(NC(=O)N2CCc3c([nH]c4ccc(OC)cc34)C2c2ccc(OC)cc2)cc1 (stereo not drawn)	-1.6%	133.2%	-13.1%	-16.1%	228.3%	?
Cn1cc(C(=O)c2ccc(Cl)cc2Cl)cc1C(=O)N/N=C(\N)COc1ccc(Cl)cc1	-20.0%	13µM*	3.0%	?	?	i
CC(C)c1ccc(NC(=O)c2ccc(CN3CC(=O)N4CCCCC4C3=O)cc2)cc1 (stereo not drawn)	3.5%	-1.2%	-30.1%	-25.5%	/	/
COc1ccc(CC(=O)Nc2cccc(-c3nnc(-c4ccco4)o3)c2)cc1	?	6.51µM*	-17.5%	26.7%	-2.2%	?
